Screens as filed in PubChem.
PRMT1 inh – PRMT1 (human) inhibition, primary screen; AID 652257; recombinant PRMT1, activity-based probe fluorescence polarization; hit rate 1.3% among 370,000; inhibition, % at 2.79 µM;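 active = inhibition above about 21% made by adding two undisclosed values, limit read from the data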
PME-1 inh – PME-1 (human) inhibition | recombinant PME-1, FP-Rh probe fluorescence polarization | AID 2130 | inhibition, % at 5.9 µM | hit rate 0.53% among 320,000 | Q9Y570;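 active = inhibition above the campaign mean of all compounds plus 3 SD, cut at about 26% in these data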;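 also: competitive labeling of PME-1 active site by serine hydrolase directed probe; 0% = PME-1 with DMSO and 100% = wells lacking PME-1 enzyme; inhibitors block probe labeling so polarization falls and inhibition rises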
TCR CD3 inh – human TCR-CD3 binding inhibition | TAMRA-labeled TCR probe fluorescence, biochemical | hit rate 0.37% among 360,000 | inhibition, % at 9.4 µM; in the data active = inhibition above about 19%;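 also: recombinant mutant TCR 2C K166C tagged with TAMRA read by polarization; 0% = receptor in buffer alone and 100% = receptor with positive control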
Fam108B counter – counter-screen for RBBP9 inhibitors: inhibitors of mouse Fam108B; hit rate 0.33% among 300,000; recombinant Fam108B, FP-Rh probe fluorescence polarization; inhibition, % at 9.51 µM;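 active = inhibition above the screen mean inhibition plus 3 SD, computed separately per campaign, cut at about 18% in these data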;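 also: inhibitors lower polarization as less probe binds the enzyme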
SIAE primary – human SIAE inhibition, primary screen. Q9HAT2. SIAE FP-Rh probe binding, fluorescence polarization. inhibition, % at 9.66 µM. hit rate 0.69% among 370,000. AID 1053197;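 active = inhibition above a cutoff: mean of compounds within the control limits plus 3 SD of those, cut at about 17% in these data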;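 also: 0% = plate median of compound wells and 100% = probe without SIAE protein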
Target sequence (Q9HAT2 whole entry, looked up): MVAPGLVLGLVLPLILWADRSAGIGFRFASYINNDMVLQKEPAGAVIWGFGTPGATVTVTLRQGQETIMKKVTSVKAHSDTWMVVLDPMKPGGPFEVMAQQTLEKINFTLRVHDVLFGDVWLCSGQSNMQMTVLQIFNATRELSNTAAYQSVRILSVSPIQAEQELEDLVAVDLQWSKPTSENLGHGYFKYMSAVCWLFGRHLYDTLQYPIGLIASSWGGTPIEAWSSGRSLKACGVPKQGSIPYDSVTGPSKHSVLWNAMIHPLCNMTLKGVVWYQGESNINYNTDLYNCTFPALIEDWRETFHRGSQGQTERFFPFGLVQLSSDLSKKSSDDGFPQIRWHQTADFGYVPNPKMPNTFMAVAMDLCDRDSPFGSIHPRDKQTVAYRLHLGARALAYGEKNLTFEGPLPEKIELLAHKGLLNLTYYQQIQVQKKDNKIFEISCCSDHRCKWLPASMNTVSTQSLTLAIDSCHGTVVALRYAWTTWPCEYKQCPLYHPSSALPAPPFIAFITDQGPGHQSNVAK
PAD4 inh – inhibitors of human PAD4; recombinant PAD4, RCA probe fluorescence polarization; inhibition, % at 6.36 µM; hit rate 0.41% among 330,000; AID 485272;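 active = percent inhibition above a cutoff equal to the mean of all tested compounds plus 3 SD, cut at about 15% in these data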;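 also: 0% = PAD4 with RCA probe and DMSO and 100% = probe without PAD4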
PRMT1 inh conf – confirmation of human PRMT1 inhibitors | shares compounds with PRMT1 inh | inhibition, % at 2.79 µM | AID 687036 | hit rate 42% among 3,300 | recombinant His-PRMT1, activity-based probe fluorescence polarization;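 active = mean inhibition across replicates above the hit cutoff derived for the earlier primary screen, cut at about 22% in these data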
* marks the source's active call; other numbers are inactive results; · = not tested or not shown. Shown are actives, neighbours in structure and some others; about 2.6% of the full set was active somewhere.

SMILES	PRMT1 inh	PME-1 inh	TCR CD3 inh	Fam108B counter	SIAE primary	PAD4 inh	PRMT1 inh conf
O=[N+]([O-])c1ccc(-c2csc3[n+]2CCS3)cc1	46.9*	2.1	4.5	1.5	0.0	-3.8	3.0
CCOC(=O)C(=O)N1CCC(C(=O)NC2CCCc3ccccc32)CC1 (centres undefined)	3.2	·	·	·	4.1	·	·
COCc1cc(N2CCN(C(=O)OC(C)(C)C)C[C@@H]2C)ccc1N1CC[C@H](O)C1	58.4*	·	5.9	·	8.8	·	7.0
CCS(=O)(=O)Nc1ccc2c(c1)C(=O)N(C)[C@@H]1CC[C@H](CC(=O)NCCOC)O[C@H]1CO2	-0.9	·	·	·	6.4	·	·
CC(=O)C(=Nc1ccc(Cl)cc1Cl)NNc1cccc(Cl)c1	61.2*	12.2	4.0	8.6	4.9	2.3	-5.3
Oc1ccc(CNc2cccc(F)c2)c2cccnc12	63.0*	·	·	·	7.1	·	48.0*
COc1ccc(N2C(=O)CC(Sc3nc4ccccc4s3)C2=O)cc1 (centres undefined)	34.9*	-0.5	1.2	0.2	-7.7	-5.1	3.9
CCCCCCCC(=O)NNC(=O)c1c(O)c2ccccc2[nH]c1=O	-2.1	1.3	15.4	2.7	0.9	-2.6	·
COc1ccc2cc(-c3cn(C(=O)N(c4ccccc4)c4ccccc4)nn3)ccc2c1	0.4	·	·	·	-3.0	·	·
COC(=O)c1ccc2nc(-c3ccco3)c(Cc3ccccc3OC)n2c1	44.2*	·	-2.3	·	0.1	·	28.3*
COc1ccc(-n2sc3ccccc3c2=O)cc1	82.5*	·	-1.8	·	12.0	·	82.3*
COC(=O)c1ccc2nc(-c3ccc(C)cc3)c(Cc3ccc(C)cc3)n2c1	3.0	·	4.6	·	0.7	·	·
O=c1[nH]c(-[n+]2ccccc2)c(/C=N/NC([S-])=Nc2ccccc2)s1	50.5*	6.0	0.2	4.1	-1.0	7.0	14.7
C#CCN1CC(N(C)CCOC(=O)CSc2ccccc2)CS1(=O)=O (centres undefined)	1.1	·	·	·	-3.1	·	·
S=c1[nH]nc(COc2ccccc2)n1/N=C/c1ccc(Br)s1	26.3*	4.1	11.8	7.5	8.0	-0.6	12.4
O=C(COC(=O)c1ccc(O)cc1)Nc1cccc(S(=O)(=O)NC2=NCCC2)c1	4.1	-2.4	-5.8	·	-6.0	-1.6	·
O=C(OCc1cn(Cc2ccccc2Cl)nn1)N1CCOCC1	-6.3	·	·	·	-0.1	·	·
COc1ccc(CNCC#Cc2ccc(C(F)(F)F)cc2)c(OC)c1	0.2	·	·	·	4.3	·	·
CCCC[C@@H]1C(=O)N2N=Cc3cc(C)c(C)cc3[C@H]2N2N=Cc3cc(C)c(C)cc3[C@@H]12	4.7	·	·	·	-10.6	·	·
COc1ccc(C(=O)N2CCN(c3ccc(F)cc3)CC2)cc1S(=O)(=O)NC1CC1	1.3	-4.4	-3.6	·	1.3	-1.6	·
Cc1cc(C)c(C)c(S(=O)(=O)N2CCN(C(=O)C3CCC3)CC2)c1C	-5.0	-0.4	-2.7	-0.6	1.4	1.5	·
CSc1nc(-c2ccco2)nn1S(=O)(=O)c1ccc(C)cc1	6.8	20.1	3.8	1.6	3.8	1.1	·
Cc1ccc(/C=C/C(=O)NCc2cccs2)o1	31.6*	-1.8	-1.9	5.3	1.0	-1.0	19.3
COC(=O)[C@]12C[C@H](CC(=O)NCCc3ccccc3OC)C(=O)N(Cc3cccc4ccccc34)C1=C[C@H](COCc1ccccc1)O[C@@H]2C	2.8	·	·	·	-7.2	·	·
CCCCCCCCN1C(=O)[C@@H](CC(=O)N2CCCCC2)C[C@@]2(C(=O)OC)C1=C[C@H](COCc1ccccc1)O[C@@H]2C	-2.0	·	·	·	2.5	·	·
SMILES	PRMT1 inh	PME-1 inh	TCR CD3 inh	Fam108B counter	SIAE primary	PAD4 inh	PRMT1 inh conf
COc1ccc(-c2csc(NNC3=NCCCCC3)n2)cc1	38.0*	-1.1	5.7	0.5	5.7	2.0	31.9*
O=c1c2ccccc2nnn1CSc1nc2ccccc2c(=O)n1CCCO	25.1*	-0.8	-4.9	-4.7	-7.1	-0.2	-0.1
O=C(O)/C=C/C(=O)c1ccc2c(c1)CCc1ccccc1-2	56.2*	-6.3	-1.2	-9.6	-12.9	5.2	72.4*
CCOc1ccc(CNC(=S)N/N=C\c2ccc([N+](=O)[O-])cc2)cc1	1.4	-6.5	4.5	4.4	3.3	-5.4	·
COc1ccccc1N(C(C)=O)C1=C(Cl)C(=O)c2ccccc2C1=O	94.5*	·	3.1	·	6.4	·	88.6*
Oc1[nH]c2ccccc2c1N=Nc1nc(Nc2ccccc2)nc(N2CCOCC2)n1	-5.6	-2.9	-5.1	-32.1	-10.8	3.4	·
COC(=O)CNc1ccc2c(c1)OCO2	36.0*	1.7	-3.4	3.4	5.7	-0.4	4.9
CS(=O)(=O)c1ccc(S(=O)CC(=O)OCc2ccccc2)c([N+](=O)[O-])c1 (centres undefined)	65.7*	·	-10.4	·	5.2	·	33.5*
COc1cc(CNc2ccc3[nH]c(=O)[nH]c3c2)ccc1OCc1ccccc1F	29.4*	4.2	-6.4	1.4	2.8	-0.2	10.4
Fc1ccc(F)c(C2=NNC(=NCC3CCCO3)SC2)c1 (centres undefined)	37.6*	0.4	6.2	-1.1	-5.1	0.1	9.7
COc1ccc(N2C(=O)CC(Sc3ncn[nH]3)C2=O)c(OC)c1 (centres undefined)	89.0*	-8.4	1.0	0.7	3.4	3.7	35.9*
O=C1C=CC(=O)N1Cc1ccncc1	6.8	·	-0.3	·	-2.5	·	·
Cc1cc(C)cc(NC(=O)c2ccc([N+](=O)[O-])o2)c1	0.4	·	5.8	·	-1.7	·	·
CC(=O)N1C[C@@H](c2c[nH]c3ccccc23)C=C[C@H]1C(=O)NS(=O)(=O)c1ccc(C)cc1	6.5	·	·	·	10.9	·	·
O=C1SC(SCc2ccccc2)=N/C1=C\c1ccco1	41.6*	-10.4	8.9	11.2	6.8	-4.3	0.7
Cc1ccc(S(=O)(=O)NCCCc2ccc3c(c2)[C@]2(CCC[C@@H](OCc4ccccc4)[C@@H]2NC(=O)CCc2ccccc2)C(=O)N3Cc2ccccc2)cc1	-4.0	·	·	·	-4.4	·	·
Fc1cccc(Cc2c(-c3ccco3)nc3c(Cl)cc(C(F)(F)F)cn23)c1	37.7*	·	-0.6	·	-2.9	·	23.1*
COC(=O)C[C@@H]1CC[C@@H]2[C@@H](COc3ccc(NC(C)=O)cc3C(=O)N2C)O1	-0.7	·	·	·	-0.2	·	·
O=C(C1=C(O)C(=O)N(CCc2ccccc2)C1c1ccncc1)c1cc2ccccc2o1 (centres undefined)	1.5	0.0	2.9	2.7	-7.1	-6.1	·
Cc1ncoc1C(=O)Nc1ncc([N+](=O)[O-])s1	39.1*	-3.1	12.9	1.2	-16.0	-3.9	1.8
CCc1ccc[n+](-c2[nH]c(=O)sc2/C=N/NC([S-])=Nc2ccccc2)c1	86.9*	7.0	6.7	7.2	7.0	2.2	40.0*
N#CCC[C@H]1CC[C@]2(CCCN(Cc3ccccc3)C2)O1	1.6	·	·	·	0.9	·	·
